Compound activity from PubChem.
ALDH1A1 inh – blocks purified human ALDH1A1 activity; Potency, µM (series often up to 75.3 µM), for inactives: top-dose activity, negative = inhibition, hits mostly inhibitors; actives 7.3% (n = 220,000); Purified ALDH1A1, NADH fluorescence, propionaldehyde substrate; P00352; AID 1030;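 further: potency means the concentration at half of the fitted maximal effect; plate controls were no enzyme wells and a reference inhibitor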
Target sequence (P00352 whole entry, looked up): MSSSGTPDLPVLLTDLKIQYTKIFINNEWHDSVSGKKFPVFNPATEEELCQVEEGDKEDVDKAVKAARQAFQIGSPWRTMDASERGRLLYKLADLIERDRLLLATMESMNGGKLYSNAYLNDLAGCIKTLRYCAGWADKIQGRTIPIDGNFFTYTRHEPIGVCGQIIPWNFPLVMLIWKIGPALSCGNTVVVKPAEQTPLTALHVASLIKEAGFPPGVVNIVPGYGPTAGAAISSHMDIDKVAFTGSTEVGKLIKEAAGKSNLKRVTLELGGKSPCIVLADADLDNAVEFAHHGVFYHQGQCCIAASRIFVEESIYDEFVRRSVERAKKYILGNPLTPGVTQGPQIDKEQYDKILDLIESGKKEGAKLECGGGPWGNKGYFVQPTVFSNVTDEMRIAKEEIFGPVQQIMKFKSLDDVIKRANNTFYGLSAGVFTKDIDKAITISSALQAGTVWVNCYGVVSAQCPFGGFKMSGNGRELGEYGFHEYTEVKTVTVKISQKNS
PNC assembly inh – inhibitors of perinucleolar compartment assembly. actives 3.1% (n = 140,000). PC3M PTB-GFP, PNC prevalence imaging, 16 h; stronger effect = lower value. activity change (PNC), negative = inhibition, % at 10 µM;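 active means readout at or below -70, meaning at least 70% loss of cells showing the perinucleolar compartment, a nuclear body marking cancer cells; inconclusive means readout between -30 and a set limit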;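 further: plate controls were DMSO wells for no effect and camptothecin positive control wells for full effect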
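PC3M cells stably expressing PTB-GFP, 750–1000 cells/well, treated 16 h at 37 °C with compound (23 nl of library stock), in duplicate. After paraformaldehyde fixation and Hoechst stain, imaged at 20x; PNC prevalence scored by image analysis.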
HPGD block – blocks human HPGD enzyme activity. P15428. purified HPGD, NADH fluorescence kinetic, PGE2 substrate. Potency, µM, without a hit: at the highest dose activity change, negative = inhibition, most hits filed as inhibitors. actives 4.3% (n = 150,000). AID 894; further: potency means the concentration at half of the fitted maximal effect
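NADH formation kinetics: reaction with 30 uM PGE2 and 1 mM NAD+ (final), 20 nM enzyme, Tris-HCl pH 8 with Tween 20, after 15 min compound preincubation at room temperature. Fluorescence change, last versus first of five reads.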
The depositor's hits bear a star; [ ] = remark or other dose. Most compounds without a hit are left out; they make up all but 11% or so of the library. Unless noted, the call rests on the fitted dose curve; in most records, active means well fitted inhibition curve with a large enough effect (not every such curve was filed as active); inconclusive means small, poorly fitted or top-dose-only effect, or another doubt; inactive means no such curve, though single readings can be large or run the other way. Unless noted, on the % scale 0 is the no-effect control and ±100 the full control effect.

`CC(=O)NC(Cc1ccccc1C)C(=O)NC1CCN(C(=O)c2ccc(C)cc2)CC1` (centres undefined) gave ALDH1A1 inh 1.0%.
`O=C1CNC(=O)/C(=C/c2cccs2)N1` gave ALDH1A1 inh -4.7%.
For CCCc1cc(=O)[nH]c(SCC(=O)Nc2sc3c(c2C#N)CCC(C)C3)n1 (centres undefined) the results were ALDH1A1 inh 22.4µM*.
For CCN(CC)C(=O)C1CCCN(c2ccc([N+](=O)[O-])cc2/C=N/NC(=O)c2ccc([N+](=O)[O-])cc2)C1 (centres undefined) the results were ALDH1A1 inh inconclusive, PNC assembly inh 38.4 and HPGD block -6.9%.
CCS(=O)(=O)c1ccc2oc(SCC(=O)NC3CCCC(C)C3C)nc2c1 (centres undefined) was read as ALDH1A1 inh 2.6%, PNC assembly inh inconclusive and HPGD block 31.6µM*.
O=C(Nc1nc2c(s1)CCCC2)Oc1ccccc1 was read as ALDH1A1 inh -13.1%, PNC assembly inh 2.9 and HPGD block -13.0%.
For Cc1cc(C)cc(COn2ccnc2)c1 the results were ALDH1A1 inh -1.7%, PNC assembly inh 1.3 and HPGD block 2.0%.
For Nc1nc(N)nc(CCCc2nc(N)nc(N)n2)n1 the results were ALDH1A1 inh 3.3%[13.5 µM] and HPGD block -2.2%.
Screening O=C(O)[C@H](Cc1ccc(O)c([N+](=O)[O-])c1)N1C(=O)c2ccccc2C1=O returned ALDH1A1 inh -1.8%[13.5 µM] and HPGD block -7.8%.
NC(=S)NNC(=S)Nc1ccccc1 was read as ALDH1A1 inh 22.4µM*.
Cc1cccc(NC(=O)c2cc(S(=O)(=O)c3ccccc3)ccc2Cl)c1 was read as ALDH1A1 inh inconclusive, PNC assembly inh -26.4 and HPGD block -13.7%.
`CC(C)c1onc(C(=O)Nc2cccc(O)c2)c1[N+](=O)[O-]` gave ALDH1A1 inh 1.5%.
`CCCCn1nnnc1SCC(=O)c1cc(Cl)ccc1OC` gave ALDH1A1 inh 5.01µM*, PNC assembly inh 63.6 and HPGD block -25.6%.
`CC[C@H](C(=O)[C@H](C)[C@H](O)[C@H](C)CCc1ccc(C)c(O)c1C(=O)O)[C@H]1O[C@](CC)([C@@H]2CC[C@@](O)(CC)[C@H](C)O2)C[C@H]1C` gave ALDH1A1 inh 8.2%[20.9 µM] and HPGD block -8.3%.
`O=C1C(=C2SCCCS2)CC/C1=C\c1ccc(F)cc1` gave ALDH1A1 inh 4.8%, PNC assembly inh 19.9 and HPGD block -6.9%.
`CC(=O)NCC(=O)N[C@H](CCC(=O)O)C(=O)O` gave ALDH1A1 inh 7.5% and HPGD block -8.0%.
Screening CC[C@H](C)[C@H](NC(N)=O)C(=O)NCCc1ccc(OC)c(OC)c1 returned ALDH1A1 inh 1.4%.
For O=C(CN1CCCCC1)Nc1ccc(NC(=O)c2ccc(Cl)cc2)cc1Cl the results were ALDH1A1 inh inconclusive, PNC assembly inh -21.5 and HPGD block inconclusive.
`Cc1nc(NS(=O)(=O)c2ccccc2)sc1C(C)(C)C` gave ALDH1A1 inh 5.01µM*, PNC assembly inh inconclusive and HPGD block -9.9%.
`CC1CCN(c2nc3ccc(C(=O)N4CCN(Cc5ccccc5)CC4)cc3s2)CC1` gave ALDH1A1 inh 20µM*, PNC assembly inh inconclusive and HPGD block 14.1µM*.
For C[C@H]1COC(=O)[C@H](Cc2ccccc2)NC(=O)[C@@H](C)COC(=O)[C@H](Cc2ccccc2)NC1=O the results were ALDH1A1 inh 3.7%[13.5 µM].
Screening Cc1nc(NC(=O)C2CC3CCCC(C2)C3=O)sc1C (centres undefined) returned ALDH1A1 inh inconclusive, PNC assembly inh -122.4* and HPGD block -7.2%.
For CN1CCN(C(CNS(=O)(=O)c2ccc(F)cc2)c2cccnc2)CC1 (centres undefined) the results were ALDH1A1 inh -0.8%, PNC assembly inh -100.0* and HPGD block -9.8%.
CCOC(=O)c1sc(NS(=O)(=O)c2ccccc2)nc1C was read as ALDH1A1 inh -14.3%, PNC assembly inh inconclusive and HPGD block -11.6%.
`CCOC(=O)c1sc(N/N=C/c2ccccc2)nc1C` gave ALDH1A1 inh 8.91µM*, PNC assembly inh 28.0 and HPGD block 14.1µM*.
Screening CC1CCCC(C)N1CC(O)COc1c(F)cc(Br)cc1F (centres undefined) returned ALDH1A1 inh -8.4%.
For NC(=O)COC(=O)c1cc([N+](=O)[O-])ccc1NCCO the results were ALDH1A1 inh 20µM*.
`COC(=O)CCCC1=CC2=CC(=O)C(C)(OC(=O)c3cccs3)C(=O)C2=CN1C1CC1` (centres undefined) gave ALDH1A1 inh -6.1%[13.5 µM] and HPGD block 2.8%.
For CCCC(=O)Nc1nc(C)c(-c2csc(Nc3ccccc3C)n2)s1 the results were ALDH1A1 inh 10µM*, PNC assembly inh 67.8 and HPGD block 31.6µM*.
S=c1[nH]nc(CCc2ccc(Cl)cc2)o1 was read as ALDH1A1 inh inconclusive, PNC assembly inh 58.0 and HPGD block -13.6%.
COc1cccc(C(=O)CSc2nnc(CNS(C)(=O)=O)n2-c2ccc(C)cc2)c1 was read as ALDH1A1 inh inconclusive, PNC assembly inh -21.4 and HPGD block -8.0%.
Screening C=CCN1C(=O)CSc2ccc(C(=O)N3CCC(C)CC3)cc21 returned ALDH1A1 inh 5.7% and PNC assembly inh -5.8.
`Cc1ccc(C(=O)NC2CCS(=O)(=O)C2)cc1S(=O)(=O)N1CCCCCC1` (centres undefined) gave ALDH1A1 inh 7.3%.
Screening CC(=O)N1[C@H](Cc2ccccc2)C=C[C@]1(C)C(=O)O returned ALDH1A1 inh 28.2µM* and HPGD block -13.2%.
Screening CCOC(=O)C1CCN(C(C)=C2C(=O)c3ccccc3C2=O)CC1 returned ALDH1A1 inh 17.8µM*, PNC assembly inh 38.6 and HPGD block -13.0%.
Screening CCOC(=O)CNS(=O)(=O)c1cc(-c2nn(C)c(=O)c3ccccc23)ccc1C returned ALDH1A1 inh inconclusive, PNC assembly inh inconclusive and HPGD block 15.8µM*.
For CC(C)c1ccc(C(=O)NC2=NCCS2)cc1 the results were ALDH1A1 inh 2.7%, PNC assembly inh 36.0 and HPGD block -13.3%.
Screening Cn1c(=O)[nH]c(=O)c2c1nc(N1CCCCC1)n2CCSc1nc2ccccc2o1 returned ALDH1A1 inh 3.8%, PNC assembly inh 0.1 and HPGD block -11.4%.
For COc1cccc(-c2csc(N3CCN(Cc4ccccc4)CC3)n2)c1 the results were ALDH1A1 inh 10µM*, PNC assembly inh -14.1 and HPGD block 25.1µM*.
CCOC(=O)C1=C(C)OC(N)=C(C#N)C1c1cc(F)ccc1F (centres undefined) was read as ALDH1A1 inh 8.5%, PNC assembly inh -12.2 and HPGD block -10.0%.
O=C(Nc1nnc(C2CCCC2)s1)C1CCC1 was read as ALDH1A1 inh inconclusive, PNC assembly inh -126.9* and HPGD block -2.2%.
Cc1csc(NC(=O)C2CCN(C(=O)CSc3nnc(C)n3Cc3ccccc3)CC2)n1 was read as ALDH1A1 inh -6.9%, PNC assembly inh -29.5 and HPGD block -9.1%.
Cc1onc(-c2ccccc2Cl)c1C(=O)OCC(=O)c1c(N)n(C)c(=O)n(C)c1=O was read as ALDH1A1 inh -5.0%.
COC(=O)C/C=C\[C@@H](C)[C@@H](/C=N\OC[C@@H]1O[C@H](c2ccccc2)C=C[C@@H]1Oc1ccc(OC)cc1)NS(=O)(=O)c1ccc(C)cc1 was read as ALDH1A1 inh -0.3%[13.5 µM].
For COc1cnn(-c2ccccc2)c(=O)c1SCc1ccc(Cl)cc1Cl the results were ALDH1A1 inh inconclusive, PNC assembly inh inconclusive and HPGD block -11.4%.
